Inconclusive results are not listed. The source made the active and inactive calls. Calls follow the shape of the dose curve; as a rule, active = well fitted inhibition curve with a large enough effect; inconclusive = small, poorly fitted or top-dose-only effect; inactive = no such curve, though single readings can be large or run the other way.
% is scaled to controls: 0 for no effect and ±100 for the full control effect; potency is read from the fitted curve at half-maximal effect.

One experiment has as its target Retinaldehyde dehydrogenase 3 (Homo sapiens) (UniProt P47895). As to the kind of experiment: qHTS for Inhibitors of the Aldehyde Dehydrogenase Family (ALDH1A3) Confirmatory screens (AID 2061311). Also: nearly all actives have a fitted effect of over 60% in size. The conditions noted are these: ALDH inhibition qHTS; series mostly up to 46 µM; activity change, negative = inhibition: at the top concentration. A general note: Quantitative high-throughput screening tests each substance at several concentrations.
With `C=C[C@H]1[C@H](O[C@@H]2O[C@H](CO)[C@@H](O)[C@H](O)[C@H]2O)OC=C(C(=O)OC)[C@H]1CCOC(=O)c1cc(O)c(O)c(O)c1`, the Potency is 6.18 µM (active).

`N#Cc1ccc2[nH]cc(CCCCN3CCN(c4ccc5oc(C(N)=O)cc5c4)CC3)c2c1`: the Potency was 15.8 µM (active).

Turning to `Cc1ccc(NC(=O)N2CCN(c3nc(N)nc4sc(-c5cccnc5)nc34)CC2)cc1`, the Potency is 2.52 µM (active).

For `C=CC(=O)N1CCN(C(=O)CNc2cc(I)c(Cl)cc2O)CC1`, the Potency was 1.79 µM (active).

Regarding `C=CC(=O)Nc1cccc(Nc2nc(Nc3ccc(Oc4ccnc(C(=O)NC)c4)cc3)ncc2F)c1`, the “activity change, negative = inhibition” value is -2.7% (inactive).

For `Oc1ccc(Nc2nc(-c3ccc(Cl)cc3)cs2)cc1`, the “activity change, negative = inhibition” value is -7.47% (inactive).

On to `COCC(=O)NC/C=C/c1ccc2ncnc(Nc3ccc(Oc4ccc(C)nc4)c(C)c3)c2c1`, for which the result was inactive.

Regarding `CCN(Cc1cc(Nc2nc(C)cn3c(-c4cn[nH]c4)cnc23)sn1)C(C)(C)CO`, the Potency was 12.7 µM (active).

In the case of `O=C(O)c1cc(O[C@@H]2O[C@H](CO[C@@H]3OC[C@@H](O)[C@H](O)[C@H]3O)[C@@H](O)[C@H](O)[C@H]2O)c2ccccc2c1O`, the Potency is 1.38 µM (active).

Consider `O=C(NCC(=O)N1CCCC1)Nc1ccc2ccccc2c1`, for which the Potency is 1.01 µM (active).

As for `COc1ccc(-c2ccn(CC[C@](C)(C(=O)NO)S(C)(=O)=O)c(=O)c2)c(F)c1`, the Potency was 7.98 µM (active).

With `O=C(/C=C/c1ccc(O)c(O)c1)O[C@H]1[C@H](OC2CCCCC2O)O[C@H](CO)[C@@H](O)[C@@H]1O` (some centres not stated), the Potency is 11 µM (active).

With `Cc1ccc(CN2CCNCC2)cc1NC(=O)CNc1ccc(F)c(F)c1`, the “activity change, negative = inhibition” value was -17% (inactive).

Turning to `OC[C@H]1O[C@@H](O[C@H]2[C@H](O)[C@@H](CO)O[C@@H](OCc3ccccc3)[C@@H]2O[C@@H]2OC[C@](O)(CO)[C@H]2O)[C@H](O)[C@@H](O)[C@@H]1O`, the Potency was 12.3 µM (active).

The next experiment has the same target. As to the kind of experiment: qHTS for Inhibitors of the Aldehyde Dehydrogenase Family (ALDH1A3) Validation screen (AID 2061312). Also: nearly all actives have a fitted effect of over 45% in size. The settings on record: ALDH1A3 enzyme inhibition qHTS validation, fluorescence; series mostly up to 84.7 µM; activity change, negative = inhibition: at the top concentration.
As for `N#Cc1ccc2[nH]cc(CCCCN3CCN(c4ccc5oc(C(N)=O)cc5c4)CC3)c2c1`, the “activity change, negative = inhibition” value is 145% (inactive).

For the molecule `Cc1ccc(NC(=O)N2CCN(c3nc(N)nc4sc(-c5cccnc5)nc34)CC2)cc1`, the Potency is 2.82 µM (active).

Turning to `C=CC(=O)N1CCN(C(=O)CNc2cc(I)c(Cl)cc2O)CC1`, the Potency is 7.08 µM (active).

Take `CN(C)c1cccc(Oc2cnc(Nc3cccc(O)c3)nc2)c1`: the Potency is 8.91 µM (active).

On to `O=C(NCC(=O)N1CCCC1)Nc1ccc2ccccc2c1`, for which the Potency is 3.55 µM (active).

Regarding `O=c1nc(-c2ccccn2)sc2ccccc12`, the Potency is 2.82 µM (active).

Take `Cc1[nH]c(/C=C2\C(=O)Nc3cc(-c4ccccc4)ccc32)c(C)c1CCC(=O)O`: the “activity change, negative = inhibition” value is 106% (inactive).

`Cn1cc(-c2ccncc2)c(-c2ccc(OCc3ccc4ccccc4n3)cc2)n1`: the “activity change, negative = inhibition” value is -4.83% (inactive).

Another experiment addresses Retinal dehydrogenase 2 (Homo sapiens) (UniProt O94788). As to the kind of experiment: qHTS for Inhibitors of the Aldehyde Dehydrogenase Family (ALDH1A2) Confirmation screens (AID 2061314). Also: nearly all actives have a fitted effect of over 65% in size. The conditions noted are these: ALDH1A2 enzyme inhibition qHTS confirmation; series mostly up to 45.9 µM; activity, negative = inhibition: at the top concentration.
For the molecule `C=C[C@H]1[C@H](O[C@@H]2O[C@H](CO)[C@@H](O)[C@H](O)[C@H]2O)OC=C(C(=O)OC)[C@H]1CCOC(=O)c1cc(O)c(O)c(O)c1`, the “activity, negative = inhibition” value was -4.3% [at 25.6 µM] (inactive).

Turning to `COc1cc(C2Oc3c(OC)cc(CCCO[C@@H]4O[C@H](CO)[C@@H](O)[C@H](O)[C@H]4O)cc3C2CO)ccc1O` (some centres not stated), the “activity, negative = inhibition” value was 0.549% [at 25.6 µM] (inactive).

Take `N#Cc1ccc2[nH]cc(CCCCN3CCN(c4ccc5oc(C(N)=O)cc5c4)CC3)c2c1`: the Potency was 15.8 µM (active).

As to `Cc1ccc(NC(=O)N2CCN(c3nc(N)nc4sc(-c5cccnc5)nc34)CC2)cc1`, the Potency was 14.1 µM (active).

Take `C=CC(=O)N1CCN(C(=O)CNc2cc(I)c(Cl)cc2O)CC1`: the Potency is 28.3 µM (active).

With `C=CC(=O)Nc1cccc(Nc2nc(Nc3ccc(Oc4ccnc(C(=O)NC)c4)cc3)ncc2F)c1`, the “activity, negative = inhibition” value was -13.8% (inactive).

Consider `COc1ccc(-c2c(-c3cc(C(=O)O)ccn3)ncn2C)cc1`, for which the Potency was 28.3 µM (active).

`Oc1ccc(Nc2nc(-c3ccc(Cl)cc3)cs2)cc1`: the “activity, negative = inhibition” value was -13.7% (inactive).

`COCC(=O)NC/C=C/c1ccc2ncnc(Nc3ccc(Oc4ccc(C)nc4)c(C)c3)c2c1`: the molecule was classed as inactive.

`OC/C=C/C=C/[C@H]1Cc2cc(O)cc(O)c2O1`: the “activity, negative = inhibition” value is 1.17% (inactive).

For the molecule `CCN(Cc1cc(Nc2nc(C)cn3c(-c4cn[nH]c4)cnc23)sn1)C(C)(C)CO`, the Potency was 31.8 µM (active).

For `COc1cc2ncc(-c3ccccc3)nc2cc1OC`, the “activity, negative = inhibition” value was -12.3% (inactive).

For the molecule `C[C@@H]1O[C@@H](O[C@H]2[C@H](O[C@H]3CO[C@@H](O[C@H]4CC[C@@]5(C)C(CC[C@]6(C)C5CC[C@]57OC[C@@]8(CC[C@](C)(CO)CC85)[C@H](O)C[C@]76C)C4(C)C)[C@H](O[C@@H]4O[C@H](CO)[C@@H](O)[C@H](O)[C@H]4O)[C@H]3O)O[C@H](CO)[C@@H](O)[C@@H]2O)[C@H](O)[C@H](O)[C@H]1O` (some centres not stated), the activity, negative = inhibition was -8.29% [at 10 µM] (inactive).

As to `C/C=C/C=C/c1cc2c(C=O)c(O)c(CC=C(C)C)cc2o1`, the Potency was 10.1 µM (active).

Take `CC1=CC(=O)C(=C(C)C)CC2C(C)(O)CCC12O` (configuration not stated): the call was inactive.

Take `O=C(O)c1cc(O[C@@H]2O[C@H](CO[C@@H]3OC[C@@H](O)[C@H](O)[C@H]3O)[C@@H](O)[C@H](O)[C@H]2O)c2ccccc2c1O`: the Potency is 2.46 µM (active).

For the molecule `O=c1nc(-c2ccccn2)sc2ccccc12`, the “activity, negative = inhibition” value was -0.357% (inactive).

Take `CC1=C2CC3C(CCC3(C)O)C(C)(O)CC2OC1=O` (configuration not stated): the “activity, negative = inhibition” value is 0.538% (inactive).

For `CC1(C)O[C@@]2(C)CC[C@@H]1C[C@@H]2OC1OC(CO)C(O)C(O)C1O` (some centres not stated), the “activity, negative = inhibition” value is 4.89% [at 25.6 µM] (inactive).

As for `O=C(OC1C=C(CO)C2C(OC3OC(CO)C(O)C(O)C3O)OC=CC12O)c1ccc(O)cc1` (configuration not stated), the “activity, negative = inhibition” value was 4.7% [at 25.6 µM] (inactive).

For `COc1ccc(-c2ccn(CC[C@](C)(C(=O)NO)S(C)(=O)=O)c(=O)c2)c(F)c1`, the Potency is 5.65 µM (active).

`Cn1cc(-c2ccncc2)c(-c2ccc(OCc3ccc4ccccc4n3)cc2)n1`: the “activity, negative = inhibition” value was -13.3% (inactive).

In the case of `CC(C)=C1CC2C(CCC2(C)O)C(C)(O)CC1=O` (configuration not stated), the “activity, negative = inhibition” value is -5.05% (inactive).

Consider `COc1cc([C@H]2c3cc(O)c(OC)cc3C[C@@H](CO[C@@H]3O[C@H](CO)[C@@H](O)[C@H](O)[C@H]3O)[C@@H]2CO)ccc1O`, for which the “activity, negative = inhibition” value was -21.4% [at 25.6 µM] (inactive).

For the molecule `C=C1C(=O)OC2CC(C)=C(C(C)CCCO)C(O)C12` (configuration not stated), the “activity, negative = inhibition” value was -19% (inactive).
